WT yeast gro inh = growth inhibition of WT strain, primary screen, mitochondrial fusion inhibitor project, WT and mutant strains, chemical genetic; mitochondrial fusion phenotypic screen; inhibition, % at 10 µM; 2.1% of 190,000 active; in the data active = inhibition above about 58%; tested in S. cerevisiae
Insulin prom up = insulin promoter activators in MIN6 cells, imaging, high-content screening, mouse beta cells; MIN6 insulin promoter-GFP reporter; active compounds read high; z-score at 5 µM; 0.3% of 190,000 active; AID 1625, 2009;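 active = z-score above 3 at 5 µM with at least 500 cells counted in the well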
Insulin prom inh = inhibitors of insulin promoter-driven GFP, primary screen, imaging, TRM-6 cells (human fetal islet line), eGFP reporter, cell count; AID 1273, 2008; 0.9% of 130,000 active; reporter expression induced with tamoxifen; inhibition, % at 2 µM;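 active = inhibition above the mean plus 3 SD, with well images judged a real hit on visual review, cut at about 60% in these data, passing the limit was not always enough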
L major viab = Leishmania major promastigote growth inhibition, primary screen | Leishmania major promastigotes, resazurin fluorescence viability | AID 1063, 2008 | inhibition, % at 10 µM | 9% of 200,000 active; in the data active = inhibition above about 50%;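 also: promastigotes grown with compound for 44 hours at 28 °C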
Autophagy HCS = autophagy modulators in MEF cells, primary screen, imaging, high-content, MEF GFP-LC3; calls only at 10 µM (by protocol); 0.98% of 190,000 active; MEF GFP-LC3 puncta imaging; test concentration mostly 10 µM; AID 463193, 2010;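 active = percentage of spot-positive cells more than 3 SD above its plate mean, without a fluorescence outlier flag or 80% toxicity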
Numbers stand for hits; 0 = inactive; ? = inconclusive; - = no result given; + = active, no number. The list is not random: actives were taken first. Their share in the collection is about 11%.

SMILES	WT yeast gro inh	Insulin prom up	Insulin prom inh	L major viab	Autophagy HCS
Cn1c(CN2CCCC2)nc2cc(NS(=O)(=O)c3ccccc3)ccc21	0	0	0	0	0
CCOc1ccc(CNc2ccc(N3CCCC3)cc2)cc1	0	-	0	100	0
COc1ccc(Nc2nc(Cl)nc(N3CCN(c4ccc(OC)cc4)CC3)n2)cc1	0	-	0	53	0
Oc1c(C(c2ccccn2)N2CCCCC2)cc(Cl)c2cccnc12 (centres undefined)	0	0	0	74.4	0
COc1ccccc1C(=O)NC(=S)/C=C1/N(C)c2ccccc2C1(C)C	78	?	0	78	0
CC(=O)c1ccc(NC(=O)Nc2ccc3c(c2)nc(C)n3C)cc1	0	0	-	0	+
CCN(CC)S(=O)(=O)c1ccc2c(c1)nc(CCC(=O)Nc1ccc(N3CCOCC3)cc1)n2C	0	0	0	0	0
CC1CCCN(c2nc3nonc3nc2Nc2ccccc2F)C1 (centres undefined)	0	0	-	0	0
Cc1ccc(-n2ncc3c(NNC(=O)c4cccs4)ncnc32)cc1	0	0	0	0	0
Cc1csc2ncnc(NC3CCN(Cc4ccccc4)CC3)c12	-	0	-	-	-
CC1CCCN(C(=O)C2CCN(CCCc3ccccc3)CC2)C1 (centres undefined)	0	0	0	81	0
Cc1nc2c(Br)c(C)nn2c2c1CCC2	0	0	0	0	0
CCN(CC)CCNC(=O)c1cccc(NC(=O)C(=O)c2ccccc2NC(C)=O)c1	0	0	0	0	0
COCCNC(=O)NC(=O)CN1CCN(C(c2ccccc2)c2ccccc2)CC1	0	0	-	0	0
COc1ccc(C(=O)NNc2ccccc2)cc1	0	0	0	92.0	0
COc1ccc(-c2ccc(OC)cc2)cc1	0	-	0	0	0
O=S(=O)(/C=C/c1ccccc1)Nc1cccc(S(=O)(=O)NC2=NCCC2)c1	0	0	0	0	0
c1ccc(-c2oc3ncnc(NCCN4CCOCC4)c3c2-c2ccccc2)cc1	0	0	0	98	0
COc1ccccc1NC(=O)CN1CCN(CC(=O)Nc2ccc3c(c2)OCCO3)CC1	0	0	0	55	0
C=C(C(=O)c1ccccc1)C(C)CC(=O)c1ccccc1 (centres undefined)	0	0	-	86	0
COC(=O)CCS(=O)(=O)c1nc(-c2ccccc2)cc(C(F)(F)F)n1	0	-	0	0	0
COC(=O)CNc1cccc(C(F)(F)F)c1	0	0	-	0	0
Cc1ccc(S(=O)(=O)Nc2cccc3c2CCCC3)cc1	0	0	0	54	0
COc1ccc(OCCSc2nnc(C)n2-c2ccccc2)cc1	0	-	0	0	0
Cc1cc(C)cc(N(CCC#N)C(=O)CSC2=Nc3ccccc3C3CC=NN23)c1 (centres undefined)	0	0	-	0	0
SMILES	WT yeast gro inh	Insulin prom up	Insulin prom inh	L major viab	Autophagy HCS
CCCCOC(=O)c1sc2nc(C)cc(C)c2c1N	-	0	-	-	-
Clc1ccc(Nc2ncn[nH]2)c(Cl)c1	0	0	66	0	0
CCC(=O)NNc1nc2c(C)cc(C)cc2s1	0	0	0	0	0
Cc1ccc(N(C(=O)c2ccccc2Cl)C2=NC(C)CS2)c(C)c1 (centres undefined)	72	0	0	94	0
O=C(CSc1nnc(Cc2cccs2)n1C1CCCCC1)N1CCCc2ccccc21	0	0	0	95	0
COc1ccc(S(=O)(=O)N2CCC(C(=O)NCc3cccs3)CC2)cc1	0	0	0	0	0
CN(C(=S)Nc1ccc(SC(F)F)cc1)c1ccc(O)cc1	87	0	0	0	0
Cc1cc(=O)oc2cc(NC(=O)C3CCCC3)ccc12	0	0	-	101	0
O=C(O)Cc1cc(C(=O)Nc2ccc(Br)cc2)sc1-c1ccccc1	0	0	0	0	0
COc1cccc(NC(=S)N(CCc2c(C)[nH]c3ccc(C)cc23)Cc2cccs2)c1	0	0	0	78	0
COCc1cc(C)nc2sc(C(=O)NCCO)c(-n3cccc3)c12	0	-	0	0	0
CCCCC(CC)C(=O)Nc1ccc(Nc2ccccc2)cc1 (centres undefined)	0	0	0	99	0
C/C(=C\c1ccccc1)C(=O)NCCc1ccccc1	0	0	-	0	0
Cc1ccc(C)c(NS(=O)(=O)c2cc(C(=O)N3CCCC3)ccc2Cl)c1	0	0	-	0	0
COc1cc(CCC(=O)N2CCN(c3ncccn3)CC2)cc(OC)c1OC	0	0	-	0	0
C=CCc1ccc(OCCCCNC(C)CC)c(OC)c1 (centres undefined)	0	0	0	90	0
O=c1[nH]c2ccc(F)cc2[nH]c1=O	0	0	-	0	+
Cc1cc(NC(=O)CSc2nnc(Cc3cccn3C)n2CCc2ccccc2)no1	0	0	-	0	0
Cc1ccc(S(=O)(=O)NNc2nc3ccccc3nc2C(F)(F)F)cc1	0	-	0	0	0
Cc1cc2ncn(/N=C/c3cccnc3)c2cc1C	61	0	0	0	0
COc1ccc(CCNC(=O)c2cc(C(=O)c3cc(Cl)ccc3O)cn(CCc3ccc(OC)cc3)c2=O)cc1	0	-	0	99.5	0
COc1nc(SC)nc(Cl)c1Cc1ccc(OC(C)C)cc1	58.6	0	0	66.0	0
Cc1nc2cccc(C(=O)Oc3ccc([N+](=O)[O-])cc3)c2o1	0	0	0	0	0
CCCN1C(=O)/C(=C/c2ccc(N3CCCC3)c(C)c2)NC1=S	69.4	-	0	0	+
CCC(C)NS(=O)(=O)c1ccc(S(=O)(=O)N2CC=C(c3ccc(F)cc3)CC2)cc1 (centres undefined)	0	0	-	0	0
SMILES	WT yeast gro inh	Insulin prom up	Insulin prom inh	L major viab	Autophagy HCS
Cc1cc(=O)oc(C)c1C(=O)NCc1cccnc1	0	-	0	0	0
CCC(C)(NC(=O)c1ccccn1)C(=O)NC1CCCC1 (centres undefined)	0	0	-	0	0
N#CC1=C(N)Oc2ccc3ccccc3c2C1c1cccnc1 (centres undefined)	0	0	0	88	0
Cc1ccsc1/C=N/NC(=O)C1C(=O)NCC1c1ccccc1 (centres undefined)	-	0	-	-	-
CCN(CC)CCNC(=O)c1ccc2c(=O)n(CCc3ccccc3)c(=O)[nH]c2c1	0	0	-	0	0
COCCN1Cc2cccc(C(=O)Nc3c(C)cc(C)cc3C)c2C1=O	0	0	-	72	0
CC(=O)c1cc(-c2ccccc2)n(CCC(=O)NC2CCCCC2)c1C	0	0	0	82.8	0
CC(=O)/C(CN1CCCCC1)=N\O	0	0	0	0	0
CC(C)(C)C(=O)NC1(C(F)(F)F)NC(=O)N(c2ccccc2F)C1=O (centres undefined)	-	0	-	-	-
CCc1ccccc1NC(=O)CCc1nc(-c2cccs2)no1	0	0	-	0	0
Fc1cccc(NC(=S)NCCN2CCOCC2)c1	0	0	0	67.3	0
CCOC(=O)C1=C(C)N(CC(C)C)C(=O)/C1=C\c1ccc(OCC(=O)Nc2ccccc2)cc1	0	0	-	81.1	0
CC(=O)N(C)Cc1ccc(C(=O)CCl)cc1	0	0	-	101	0
